From PubChem
TROY signal inh: blocks TROY-dependent signaling in reporter cells | Q293 LMP1-TROYcd NF-kB luciferase reporter, 4 h | inhibition, % at 10 µM | actives 0.98% (n = 360,000) | AID 1347056;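 active means compounds whose plate-normalised and pattern-corrected inhibition of the luciferase reporter signal at the single screening dose is 50% or more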
Peg3 prom inh: Peg3 promoter activity inhibition; HeLa PEG-Prom luciferase reporter, luminescence, overnight; inhibition, % at 20 µM; actives 1.7% (n = 360,000); AID 588405;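 active means inhibition of at least 50% at 20 µM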
Shn3 inh set2: reduces Shn3 3'UTR luciferase signal in osteoblasts; inhibition, % at 12.5 µM; actives 0.52% (n = 360,000); Clone20 osteoblast Shn3 3'UTR firefly luciferase, 24 h;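 active means mean inhibition of at least 75% with every replicate also reaching 75%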
EBV LMP1 NFkB: Epstein-Barr LMP1 NF-kappaB reporter inhibition; LMP1-induced NF-kappaB luciferase reporter cells, luminescence; inhibition, % at 12.5 µM; actives 0.69% (n = 350,000); in the data active means inhibition above about 41%
MITF TRPM1 inh: MITF TRPM1 promoter inhibition in SK-MEL-5 cells; inhibition, % at 12.5 µM; AID 488899; SK-MEL-5 TRPM1 promoter luciferase, 24 h; actives 0.83% (n = 330,000);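 active means mean inhibition across replicates of 60% or more, whatever share of single replicates reaches that level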
TWEAK-Fn14 inh: inhibitors of TWEAK-Fn14 interaction signaling; inhibition, % at 10 µM; AID 1159606; TWEAK-stimulated Fn14 reporter cells, luciferase luminescence, 8 h; actives 2% (n = 360,000); in the data active means inhibition above about 50%
Hits are given with their value; n = inactive; x = no result given. Compounds with a hit are over-represented: about 4.1% of the library has one in this group of screens.

SMILES | TROY signal inh | Peg3 prom inh | Shn3 inh set2 | EBV LMP1 NFkB | MITF TRPM1 inh | TWEAK-Fn14 inh
COc1ccc(C(=O)/C=C/c2cccc(OCc3ccccc3)c2)cc1CSCC(=O)O | n | 75 | n | n | n | n
CC(O)(c1ccc(F)c(F)c1)c1nc(-c2cccc(C(F)(F)F)c2)cs1 (centres undefined) | n | n | n | x | x | n
COc1ccc(OC)c(NC(=O)c2cc(-c3cc(Cl)ccc3O)n[nH]2)c1 | 51 | n | n | n | n | 55
Cc1cc(C(=O)COC(=O)c2ccccc2NCCO)c(C)n1CC1CCCO1 (centres undefined) | n | n | n | n | n | 62
COc1cccc(C(=O)N2CCN(c3nc4cc(C)cc(C)c4cc3C#N)CC2)c1 | n | n | n | 57.4 | x | n
Cc1cccc(-c2cc3c(nn2)-c2ccccc2C3=O)c1 | n | n | n | n | n | 50
Oc1cccc2cc(Nc3ccccc3)cnc12 | n | n | 95 | x | x | 100
O=C(O)/C=C/S(=O)(=O)c1ccc2ccccc2c1 | n | n | n | n | n | n
CCN(CC)C(=O)CSC(Nc1ccc(F)cc1)=C(C#N)C#N | n | n | x | n | n | n
Cc1ccccc1NC(=O)Cn1cnc2c1c(=O)n(C)c(=O)n2C | n | n | n | n | n | n
COc1cc(NC(=O)c2cc3cccc(OC)c3o2)cc(C(=O)Nc2cccc(C(F)(F)F)c2)c1 | n | n | n | n | n | 57
N#Cc1ccc(-c2csc(NC(=O)/C=C/c3cccs3)n2)cc1 | 59 | n | n | n | n | n
COc1ccc(-c2csc(-c3ccccc3)n2)c(OC)c1 | n | n | n | n | n | 56
Cc1ccc(-n2c(-c3ccc(Br)cc3)c[n+]3c2CCc2ccc4cccnc4c2-3)cc1 | n | 64 | 91 | n | 98 | n
COc1cc(SC#N)ccc1N=Cc1c(C)[nH]n(-c2ccc(Cl)cc2)c1=O | n | 56 | n | n | n | n
CN(CCc1ccccc1)C(=O)c1ccc(NC(=O)Cc2ccc(NC(=O)C3CCN(C(=O)CCc4ccccc4)CC3)cc2)cc1 | n | n | n | n | n | 55
O=C(Nc1nnc(S(=O)(=O)N2CCN(c3ccc(F)cc3)CC2)s1)c1ccccc1 | n | n | n | n | n | n
NC(=O)c1ccc[n+](CC(=O)Nc2ccccc2C(=O)O)c1 | n | n | n | n | n | n
CC1(C)Cc2c(c(N3CCOCC3)nc3snc(N)c23)CO1 | n | 65 | n | n | n | n
Cn1ncc(Cl)c1C(=O)NCC1CCCO1 (centres undefined) | n | n | n | n | n | n
Cc1cccc(S(=O)Cc2ccc(C(=O)N3CCN(C(=O)c4ccco4)CC3)o2)c1 (centres undefined) | n | n | n | n | n | n
Cc1ccc(N=Cc2c(O)c3ccccc3oc2=O)c(C)c1 | 55 | n | n | n | n | 57
C=C1CCC2C(C)(C(=O)O)CCCC2(C)C1CCC(CO)CCO (centres undefined) | n | 107 | n | x | x | n
O=[N+]([O-])c1ccc(O)c(/C=N/n2cnnc2)c1 | n | n | n | n | n | n
CS(=O)(=O)c1ccc(C(=O)OCC(=O)c2ccc(Cl)s2)cc1 | n | n | n | n | n | n
SMILES | TROY signal inh | Peg3 prom inh | Shn3 inh set2 | EBV LMP1 NFkB | MITF TRPM1 inh | TWEAK-Fn14 inh
CN(C)c1cccc(C(=O)NNC(=O)CN2C(=O)C3CC=CCC3C2=O)c1 (centres undefined) | 52.7 | n | n | n | n | 52.8
Cc1ccc2oc(C(=O)Nc3nnc(C)s3)c(C)c2c1 | n | n | n | n | n | n
Cc1ccc2oc(-c3cccc(N)c3)nc2c1 | n | n | n | n | n | 51
O=c1c2c3c(sc2ncn1/N=C/c1ccc([N+](=O)[O-])o1)CCCC3 | n | n | n | n | 82 | 64
CC(C)c1cc(C(C)C)c(S(=O)(=O)N2CCNCC2)c(C(C)C)c1 | n | n | n | n | n | n
Cc1ccc([C@@H]2CC=C(C(=O)O)[C@H](c3ccc(C(C)(C)C)cc3)N2S(=O)(=O)c2ccc(C)cc2)cc1 | 65 | n | n | n | n | 52
CN(C)c1ccc2cc(S(=O)(=O)O)cc(O)c2c1 | n | n | n | n | n | n
CC(C)(C)C1CCC(CN2C(Nc3ccccc3)=NC[C@@H]2Cc2ccccc2)CC1 (some centres undefined) | n | 94.8 | n | n | 95.4 | n
CCOC(=O)c1ccc(-c2ccc(/C=N/NC(=O)CN(c3ccccc3Br)S(C)(=O)=O)o2)cc1 | n | n | n | n | n | 67
Cc1ccc(S(=O)(=O)Nc2ccc(Cl)cc2)cc1NC(=O)Cn1cnc2c1c(=O)n(C)c(=O)n2C | n | n | n | n | n | 88.9
N#Cc1c(N)n(C2CCCCC2)c2nc3ccccc3nc12 | 71.7 | n | n | n | n | n
CCc1ccc(CN(C(=O)COc2c(C)cccc2C)C2CCS(=O)(=O)C2)cc1 (centres undefined) | n | n | n | n | n | n
C=CC[n+]1c(-c2ccc(C)cc2)csc1Nc1c(C)n(C)n(-c2ccccc2)c1=O | n | n | n | n | n | n
CCN1CCN(c2cc(C)c3cc(NC(=S)N4CCCC(C)C4)ccc3n2)CC1 (centres undefined) | 83 | n | n | n | n | 86
COc1ccc(Nc2ncnc3ccc(Br)cc23)cc1OC | n | n | n | n | n | n
Cc1ccc(-c2csc3ncn(/N=C/N(C)C)c(=O)c23)o1 | n | n | n | n | n | 98
COc1cccc(-c2cn3nc4c(nc3n2)CCCC4)c1 | n | n | n | n | n | n
O=C(Nc1ccc(N2CCN(c3ncccc3C(F)(F)F)CC2)nc1)c1cccs1 | 81.8 | 104.0 | n | n | n | 95.5
COc1ccccc1NS(=O)(=O)c1cccc(C(=O)N(C)Cc2cccs2)c1 | n | n | n | n | n | n
CC(C)(C)[C@H]1COC(=O)CC/C=C\C[C@@H](CC(=O)N(CCO)Cc2ccccc2)C(=O)N1 | n | n | n | n | n | n
COc1ccc(CNc2ncc(-c3ccc(F)cc3)n2C)c2ccccc12 | n | 59 | n | n | n | 58
COc1ccc(C2c3c(ncn(Cc4ccco4)c3=N)Oc3ccc4ccccc4c32)cc1 (centres undefined) | n | n | n | n | n | n
Cc1cc(N2CCN(C(=O)c3ccco3)CC2)n2ncc(-c3ccccc3)c2n1 | n | n | n | n | n | n
Cc1[nH]n(C(N)=S)c(=O)c1N=Nc1cccc([N+](=O)[O-])c1C | n | n | n | n | n | n
NC(=S)NN=C1c2ccccc2-c2c(F)c(F)c(F)c(F)c21 | n | 96 | n | n | n | n
